“And” between values parts separate entries of the source, which are not always exact repeats. Identical values can stand only once. For some assays here: Potency and affinity values are given separately. The source made the active and inactive calls.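 Rule for the calls, unless noted: active = thallium flux through the channel raised or lowered by more than 3 SD from vehicle-only wells, actives on both sides; inactive = the rest.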
What was measured:
[1] = hESC survival regulators, cell-based (AID 493140; call rule not given here;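 note: cells exposed to compounds for four days before counting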); details: human embryonic stem cell survival screen; stronger effect = higher value
[2] = liver-stage malaria parasite growth inhibition, primary screen, cell-based, HepG2, luciferase luminescence, HepG2 viability (AID 624349; in the data active = parasite load remaining mostly below about 12%, no sharp cut-off; inactive = mostly above about 10%;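 note: 100% = mean of DMSO negative control wells on the same plate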); details: P. berghei liver stage in HepG2, luciferase luminescence, concentration not given here; parasite load remaining: stronger effect = lower value; viability: measured here: HepG2 viability without parasites
[3] = Cy5 fluorescence interference with SSB-bound oligo, artefact control for HCV NS3 helicase inhibitor project, biochemical, NIH Clinical Collection, E. coli SSB (AID 743268; call rule not given here)
[4] = modulation of C. elegans fzo-1 (AID 1259413; call rule not given here;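 note: fzo-1 mutant C. elegans worms in liquid wells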); details: C. elegans fzo-1 modulator screen, mean read-out; stronger effect = higher value
[5] = viability rescue of complex I mutant cybrids, primary screen, cell-based, galactose medium, ATP luminescence (AID 1645843;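 active = z-score of at least 1.8 in each of two replicates, scored against plate mean and spread of sample wells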;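 note: positive z means more ATP and so rescue of galactose-driven cybrid death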); details: complex I mutant cybrid cells, 72 h, stronger effect = higher value
F380Y/beta1 = experiment: modulators of BK channel variants, profiling panel, selectivity assay, cell-based, U2OS BacMam, thallium flux, beta subunits (AID 1259406); details: at 30 µM;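 note: initial slope of Thallos dye fluorescence rise after thallium is added; log ratio against the mean of 0.3% DMSO vehicle wells on the same plate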
F380Y/beta4 = experiment: as above; details: at 30 µM
R275C = experiment: as above; details: at 30 µM
R275C/beta1 = experiment: as above; details: at 30 µM
R275C/beta2Delta = experiment: as above; details: at 30 µM
R275C/beta4 = experiment: as above; details: at 30 µM
R275C/Slo1WT/beta2 = experiment: as above; details: at 30 µM
[6] = polyglutamine-triggered caspase-3 activation inhibitors, cell-based (AID 1583); details: polyglutamine-induced caspase-3 activation, cell assay; stronger effect = higher value;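 tested at 10 µM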
[7] = suppressors of polyQ aggregation in yeast, 75Q-TubU reporter (AID 1593); details: Yeast 75Q polyglutamine aggregation reporter
[8] = rescue of polyQ-huntingtin neuronal dysfunction in worms, whole organism, C. elegans mechanosensory neurons, N-terminal huntingtin (AID 1599); details: touch response, stronger effect = higher value
[9] = inhibitors of mitochondrial cytochrome c release, biochemical, purified mitochondria (AID 1603); details: stronger effect = lower value;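 note: mouse liver mitochondria challenged with calcium chloride; signal normalized to the plate average as 100%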
[10] = inhibitors of polyQ protein aggregation (AID 1604); details: polyglutamine-induced protein aggregation inhibition assay; stronger effect = higher value; tested at 2.5 µM
[11] = enhancers of glutamate uptake in motor neurons, MN-1 cell line (AID 1612); details: MN-1 motor neuron cells, stronger effect = higher value;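 note: tested at 1 µM final; 0% = mean of DMSO vehicle wells on each plate; positive means more glutamate uptake than control and negative means less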
[12] = suppressors of polyglutamine aggregation in yeast, 75Q-TubH (AID 1616); details: S. cerevisiae 75Q-TubH polyglutamine aggregation suppression; stronger effect = higher value
[13] = tested on: Hepatitis C virus NS3 helicase; experiment: HCV NS3 helicase inhibitors, primary screen, biochemical, fluorescence polarization, LOPAC1280 library (AID 687035; in the data active = inhibition above about 37%); details: Purified HCV NS3 helicase, Cy5-dT15 ssDNA binding fluorescence polarization; stronger effect = higher value; concentration not given here

With `COc1cc([C@@H]2c3cc4c(cc3[C@H](O)[C@H]3COC(=O)[C@H]23)OCO4)cc(OC)c1OC` the survival [1] was 0.917 (inactive), the parasite load remaining [2] was 94.8% (inactive) and 112% (inactive) and 73% (inactive) and the viability [2] was 107% and 103% and 113%. For the same molecule, the fluorescence ratio [3] was 1.01 (inactive), the mean signal [4] was 221 (inactive) and the z-score [5] was 0.5 (inactive). The log fold change Tl+ flux (F380Y/beta1) was 0.00363 (inactive), the log fold change Tl+ flux (F380Y/beta4) was 0.0253 (inactive) and the log fold change Tl+ flux (R275C) was -0.0185 (inactive). The log fold change Tl+ flux (R275C/beta1) was 0.0124 (inactive), the log fold change Tl+ flux (R275C/beta2Delta) was 0.0291 (inactive) and the log fold change Tl+ flux (R275C/beta4) was 0.0119 (inactive). For the same molecule, the log fold change Tl+ flux (R275C/Slo1WT/beta2) was 0.00946 (inactive).
In the case of `O=C1[C@H](CC[C@H](O)c2ccc(F)cc2)[C@@H](c2ccc(O)cc2)N1c1ccc(F)cc1`, the parasite load remaining [2] is reported as 62.8% (inactive), the viability [2] is reported as 65.3% and the fluorescence ratio [3] is reported as 0.97 (inactive). The mean signal [4] was 228 (inactive), the log fold change Tl+ flux (F380Y/beta1) was 0.33 (active) and the log fold change Tl+ flux (F380Y/beta4) was 0.106 (active). For the same molecule, the log fold change Tl+ flux (R275C) was -0.0195 (inactive), the log fold change Tl+ flux (R275C/beta1) was 0.416 (active) and the log fold change Tl+ flux (R275C/beta2Delta) was 0.12 (active). For the same molecule, the log fold change Tl+ flux (R275C/beta4) was 0.207 (active) and the log fold change Tl+ flux (R275C/Slo1WT/beta2) was 0.0256 (inactive).
In the case of `Cc1ccc(O)c([C@H](CCN(C(C)C)C(C)C)c2ccccc2)c1`, the parasite load remaining [2] is reported as 63.7% (inactive), the viability [2] is reported as 67.2% and the fluorescence ratio [3] is reported as 1 (inactive). The mean signal [4] was 219 (inactive), the log fold change Tl+ flux (F380Y/beta1) was 0.0975 (active) and the log fold change Tl+ flux (F380Y/beta4) was 0.136 (active). For the same molecule, the log fold change Tl+ flux (R275C) was -0.0487 (inactive), the log fold change Tl+ flux (R275C/beta1) was 0.03 (inactive) and the log fold change Tl+ flux (R275C/beta2Delta) was 0.0798 (inactive). The log fold change Tl+ flux (R275C/beta4) was 0.0668 (inactive) and the log fold change Tl+ flux (R275C/Slo1WT/beta2) was 0.0213 (inactive).
In the case of `Cc1onc(-c2ccccc2)c1-c1ccc(S(N)(=O)=O)cc1`, the parasite load remaining [2] is reported as 163% (inactive) and 88.9% (inactive), the viability [2] is reported as 90.7% and 71.3% and the fluorescence ratio [3] is reported as 1 (inactive). For the same molecule, the mean signal [4] was 275 (inactive), the z-score [5] was -0.505 (inactive) and the log fold change Tl+ flux (F380Y/beta1) was 0.0307 (inactive). The log fold change Tl+ flux (F380Y/beta4) was 0.0618 (inactive), the log fold change Tl+ flux (R275C) was 0.0179 (inactive) and the log fold change Tl+ flux (R275C/beta1) was 0.0767 (inactive). The log fold change Tl+ flux (R275C/beta2Delta) was 0.0842 (inactive), the log fold change Tl+ flux (R275C/beta4) was 0.0327 (inactive) and the log fold change Tl+ flux (R275C/Slo1WT/beta2) was -0.0445 (inactive).
Molecule `Nc1nc2ncc(CNc3ccc(C(=O)N[C@@H](CCC(=O)O)C(=O)O)cc3)nc2c(=O)[nH]1` has an inhibition [6] of 15.9%, a score [7] of 1.02 and a rescue above control [8] of -0.86. The cytochrome c release ratio [9] was 1.08, the inhibition of aggregation [10] was 77.8% and the glutamate uptake change [11] was 0.74%. The aggregation suppression score [12] was 1.14, the fluorescence ratio [3] was 0.95 (inactive) and the mean signal [4] was 246 (inactive). For the same molecule, the z-score [5] was -0.64 (inactive), the log fold change Tl+ flux (F380Y/beta1) was -0.0026 (inactive) and the log fold change Tl+ flux (F380Y/beta4) was 0.025 (inactive). For the same molecule, the log fold change Tl+ flux (R275C) was -0.0335 (inactive), the log fold change Tl+ flux (R275C/beta1) was 0.00862 (inactive) and the log fold change Tl+ flux (R275C/beta2Delta) was 0.0304 (inactive). The log fold change Tl+ flux (R275C/beta4) was -0.0613 (inactive) and the log fold change Tl+ flux (R275C/Slo1WT/beta2) was -0.0318 (inactive).
In the case of `C[C@]12CCC(=O)C=C1CC[C@@H]1[C@@H]2[C@@H](O)C[C@@]2(C)[C@H]1CC[C@]2(O)C(=O)COC(=O)CCC(=O)O`, the parasite load remaining [2] is reported as 82.9% (inactive), the viability [2] is reported as 105% and the fluorescence ratio [3] is reported as 0.99 (inactive). The mean signal [4] was 257 (inactive), the z-score [5] was -0.315 (inactive) and the log fold change Tl+ flux (F380Y/beta1) was -0.0186 (inactive). The log fold change Tl+ flux (F380Y/beta4) was 0.0128 (inactive), the log fold change Tl+ flux (R275C) was 0.0834 (inactive) and the log fold change Tl+ flux (R275C/beta1) was 0.0319 (inactive). The log fold change Tl+ flux (R275C/beta2Delta) was 0.0103 (inactive), the log fold change Tl+ flux (R275C/beta4) was -0.0484 (inactive) and the log fold change Tl+ flux (R275C/Slo1WT/beta2) was -0.0271 (inactive).
In the case of `c1ccc(-c2ccc(C(c3ccccc3)n3ccnc3)cc2)cc1` (stereo not drawn), the fluorescence ratio [3] is reported as 1.01 (inactive), the mean signal [4] is reported as 204 (inactive) and the z-score [5] is reported as -1.87 (inactive) and -2.02 (inactive). For the same molecule, the log fold change Tl+ flux (F380Y/beta1) was 0.00744 (inactive), the log fold change Tl+ flux (F380Y/beta4) was 0.00227 (inactive) and the log fold change Tl+ flux (R275C) was -0.0477 (inactive). For the same molecule, the log fold change Tl+ flux (R275C/beta1) was 0.164 (active), the log fold change Tl+ flux (R275C/beta2Delta) was -0.336 (active) and the log fold change Tl+ flux (R275C/beta4) was -0.0228 (inactive). The log fold change Tl+ flux (R275C/Slo1WT/beta2) was -0.0124 (inactive).
Molecule `CCN(CC)CC(=O)Nc1c(C)cccc1C` has an inhibition [6] of -3.43%, a score [7] of 1.56 and a rescue above control [8] of -0.5. The cytochrome c release ratio [9] was 1.13, the inhibition of aggregation [10] was 87% and the glutamate uptake change [11] was 0.81%. For the same molecule, the aggregation suppression score [12] was 1.18, the survival [1] was 23.2 (inactive) and the inhibition [13] was -3% (inactive). For the same molecule, the fluorescence ratio [3] was 1.01 (inactive), the mean signal [4] was 257 (inactive) and the z-score [5] was 0.01 (inactive) and 0.715 (inactive) and 0.48 (inactive). For the same molecule, the log fold change Tl+ flux (R275C) was -0.00245 (inactive), the log fold change Tl+ flux (R275C/beta1) was -0.022 (inactive) and the log fold change Tl+ flux (R275C/beta2Delta) was 0.00392 (inactive).
Molecule `O=C1N=C(O)CN1/N=C/c1ccc(-c2ccc([N+](=O)[O-])cc2)o1` has an inhibition [6] of 24%, a score [7] of 1.7 and a rescue above control [8] of -1.39. The cytochrome c release ratio [9] was 0.66, the inhibition of aggregation [10] was 71.6% and the glutamate uptake change [11] was -2.24%. For the same molecule, the aggregation suppression score [12] was 1.1, the survival [1] was 28.9 (inactive) and the parasite load remaining [2] was 21.2% (inactive) and 82.2% (inactive) and 9.57% (inactive). For the same molecule, the viability [2] was 47.1% and 91.4% and 102%, the mean signal [4] was 232 (inactive) and the z-score [5] was -0.315 (inactive) and -0.365 (inactive).

Source: PubChem BioAssay
